# Measured values: article PMC7862700, “An all-to-all approach to the identification of sequence-specific readers for epigenetic DNA modifications on cytosine”
# Tests used:
# Experiment in all cases: DAPPL (digital affinity profiling via proximity ligation, sequencing); 10 mM Tris-HCl pH 7.5, 50 mM NaCl, 1 mM DTT, 4% glycerol, room temperature, 30 min; GST-TFs on glutathione beads, 16-mer random dsDNA library, 0.1% formaldehyde crosslink after washing; high values mean tight binding
# [1] = molecular target: T1, FLI1 (Homo sapiens, UniProt Q01543 1-452); details: protein: recombinant; tags: N-terminal GST; dsDNA, one strand shown
# T1 sequence: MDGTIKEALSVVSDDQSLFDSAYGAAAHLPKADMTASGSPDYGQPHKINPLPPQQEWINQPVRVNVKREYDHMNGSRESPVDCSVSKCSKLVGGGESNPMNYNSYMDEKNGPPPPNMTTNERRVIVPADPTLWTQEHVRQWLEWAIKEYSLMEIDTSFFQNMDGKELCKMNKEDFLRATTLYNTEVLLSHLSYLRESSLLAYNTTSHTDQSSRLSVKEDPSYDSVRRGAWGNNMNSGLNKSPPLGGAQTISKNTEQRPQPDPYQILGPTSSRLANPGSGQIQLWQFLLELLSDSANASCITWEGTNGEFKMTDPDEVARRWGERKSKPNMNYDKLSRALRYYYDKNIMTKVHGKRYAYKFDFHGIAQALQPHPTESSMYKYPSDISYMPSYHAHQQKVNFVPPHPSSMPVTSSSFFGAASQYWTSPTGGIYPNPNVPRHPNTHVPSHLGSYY
# How it was run: (§1)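 GST fusions of human transcription factors were expressed in yeast and captured with glutathione beads. Once given DNA barcodes and pooled alongside a tag-only sample, they were incubated for 30 min at room temperature with 200 nmole of a random double-stranded 16-mer DNA library in Tris/NaCl/DTT/glycerol buffer, then washed, crosslinked (0.1% formaldehyde), proximity-ligated, PCR-amplified and sequenced on an Illumina NextSeq500. The binding signal of each hexamer is its read frequency for a factor divided by its frequency for the tag-only sample.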
# [2] = molecular target: T2, ELK1 (Homo sapiens, UniProt P19419 1-428); details: protein: recombinant; tags: N-terminal GST; dsDNA, one strand shown
# T2 sequence: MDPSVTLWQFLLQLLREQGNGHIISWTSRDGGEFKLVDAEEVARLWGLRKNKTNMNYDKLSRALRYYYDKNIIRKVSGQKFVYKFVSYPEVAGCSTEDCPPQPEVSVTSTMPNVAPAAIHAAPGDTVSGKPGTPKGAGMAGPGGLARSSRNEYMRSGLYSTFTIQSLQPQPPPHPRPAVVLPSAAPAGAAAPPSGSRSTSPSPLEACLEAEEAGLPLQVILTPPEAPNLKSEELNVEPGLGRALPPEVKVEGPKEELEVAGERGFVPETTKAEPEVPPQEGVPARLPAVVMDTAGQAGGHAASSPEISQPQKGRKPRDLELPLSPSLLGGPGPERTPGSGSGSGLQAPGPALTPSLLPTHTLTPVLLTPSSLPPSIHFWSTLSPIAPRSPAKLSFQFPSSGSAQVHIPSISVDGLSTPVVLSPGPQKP
# How it was run: as §1
# [3] = molecular target: T3, GABPA (Homo sapiens, UniProt Q06546 1-454); details: protein: recombinant; tags: N-terminal GST; dsDNA, one strand shown
# T3 sequence: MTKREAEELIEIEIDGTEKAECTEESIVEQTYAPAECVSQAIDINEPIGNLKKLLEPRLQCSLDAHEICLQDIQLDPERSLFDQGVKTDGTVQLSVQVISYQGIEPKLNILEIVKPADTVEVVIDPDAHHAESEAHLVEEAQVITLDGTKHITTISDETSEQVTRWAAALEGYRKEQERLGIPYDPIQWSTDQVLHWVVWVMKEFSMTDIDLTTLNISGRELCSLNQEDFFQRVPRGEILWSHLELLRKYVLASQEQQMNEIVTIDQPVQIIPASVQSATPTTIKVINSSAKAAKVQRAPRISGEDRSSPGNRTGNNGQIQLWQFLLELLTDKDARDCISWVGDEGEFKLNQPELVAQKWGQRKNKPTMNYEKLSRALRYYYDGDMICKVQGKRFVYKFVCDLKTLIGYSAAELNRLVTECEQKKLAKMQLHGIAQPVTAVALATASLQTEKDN
# How it was run: as §1
# [4] = molecular target: T4, ERG (Homo sapiens, UniProt P11308 1-479); details: protein: recombinant; tags: N-terminal GST; dsDNA, one strand shown
# T4 sequence: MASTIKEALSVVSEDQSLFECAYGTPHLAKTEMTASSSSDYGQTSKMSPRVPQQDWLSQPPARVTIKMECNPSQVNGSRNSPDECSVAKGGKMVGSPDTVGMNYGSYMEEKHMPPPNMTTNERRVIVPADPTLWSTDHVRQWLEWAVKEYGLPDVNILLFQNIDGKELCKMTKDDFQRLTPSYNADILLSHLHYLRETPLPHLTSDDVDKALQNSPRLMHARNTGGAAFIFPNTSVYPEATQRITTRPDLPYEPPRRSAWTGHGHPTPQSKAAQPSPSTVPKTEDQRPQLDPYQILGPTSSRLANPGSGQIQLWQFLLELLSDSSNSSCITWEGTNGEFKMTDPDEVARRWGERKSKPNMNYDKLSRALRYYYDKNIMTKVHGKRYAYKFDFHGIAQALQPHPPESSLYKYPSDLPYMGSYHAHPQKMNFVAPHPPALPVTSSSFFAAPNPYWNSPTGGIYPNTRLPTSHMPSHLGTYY
# How it was run: as §1
# [5] = molecular target: ELF1 (Homo sapiens, UniProt P32519 1-619); details: protein: recombinant; tags: N-terminal GST; dsDNA, one strand shown
# Chain of ELF1 (P32519 whole entry): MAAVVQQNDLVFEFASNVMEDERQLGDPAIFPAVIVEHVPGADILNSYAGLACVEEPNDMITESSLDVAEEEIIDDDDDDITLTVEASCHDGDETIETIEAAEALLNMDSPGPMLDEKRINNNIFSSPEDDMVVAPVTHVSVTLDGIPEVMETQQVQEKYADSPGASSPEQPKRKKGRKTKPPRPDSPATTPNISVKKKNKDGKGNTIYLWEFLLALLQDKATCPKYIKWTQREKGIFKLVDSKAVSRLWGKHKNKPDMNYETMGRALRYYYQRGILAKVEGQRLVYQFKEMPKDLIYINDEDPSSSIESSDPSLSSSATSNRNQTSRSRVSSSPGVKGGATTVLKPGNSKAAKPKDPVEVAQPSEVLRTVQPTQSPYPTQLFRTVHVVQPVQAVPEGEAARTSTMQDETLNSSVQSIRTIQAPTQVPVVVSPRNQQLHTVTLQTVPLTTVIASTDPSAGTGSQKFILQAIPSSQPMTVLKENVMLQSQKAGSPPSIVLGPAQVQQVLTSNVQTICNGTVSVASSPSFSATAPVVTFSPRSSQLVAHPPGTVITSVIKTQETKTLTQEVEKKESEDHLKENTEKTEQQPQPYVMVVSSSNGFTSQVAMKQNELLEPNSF
# How it was run: as §1
# [6] = molecular target: T5, EHF (Homo sapiens, UniProt Q9NZC4 1-300); details: protein: recombinant; tags: N-terminal GST; dsDNA, one strand shown
# T5 sequence: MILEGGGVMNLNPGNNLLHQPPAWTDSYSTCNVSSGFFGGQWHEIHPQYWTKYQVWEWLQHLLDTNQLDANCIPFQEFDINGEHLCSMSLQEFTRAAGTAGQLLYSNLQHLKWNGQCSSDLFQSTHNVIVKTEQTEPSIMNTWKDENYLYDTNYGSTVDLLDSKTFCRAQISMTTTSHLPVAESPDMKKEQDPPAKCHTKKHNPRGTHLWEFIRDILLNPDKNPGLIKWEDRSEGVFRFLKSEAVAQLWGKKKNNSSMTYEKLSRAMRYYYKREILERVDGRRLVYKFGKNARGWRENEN
# How it was run: as §1
# [7] = molecular target: SPI1 (Homo sapiens, UniProt P17947 1-270); details: protein: recombinant; tags: N-terminal GST; dsDNA, one strand shown
# How it was run: as §1
# [8] = molecular target: SPIB (Homo sapiens, UniProt Q01892 1-262); details: protein: recombinant; tags: N-terminal GST; dsDNA, one strand shown
# Chain of SPIB (Q01892 whole entry): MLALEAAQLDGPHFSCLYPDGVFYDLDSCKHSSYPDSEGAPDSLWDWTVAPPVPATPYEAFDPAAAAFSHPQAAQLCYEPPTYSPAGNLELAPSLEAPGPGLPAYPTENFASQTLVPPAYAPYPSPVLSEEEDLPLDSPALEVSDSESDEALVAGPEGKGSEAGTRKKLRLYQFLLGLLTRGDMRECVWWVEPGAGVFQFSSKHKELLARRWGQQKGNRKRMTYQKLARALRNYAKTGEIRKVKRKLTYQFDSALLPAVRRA
# How it was run: as §1
# [9] = molecular target: T6, ELK3 (Homo sapiens, UniProt P41970 1-407); details: protein: recombinant; tags: N-terminal GST; dsDNA, one strand shown
# T6 sequence: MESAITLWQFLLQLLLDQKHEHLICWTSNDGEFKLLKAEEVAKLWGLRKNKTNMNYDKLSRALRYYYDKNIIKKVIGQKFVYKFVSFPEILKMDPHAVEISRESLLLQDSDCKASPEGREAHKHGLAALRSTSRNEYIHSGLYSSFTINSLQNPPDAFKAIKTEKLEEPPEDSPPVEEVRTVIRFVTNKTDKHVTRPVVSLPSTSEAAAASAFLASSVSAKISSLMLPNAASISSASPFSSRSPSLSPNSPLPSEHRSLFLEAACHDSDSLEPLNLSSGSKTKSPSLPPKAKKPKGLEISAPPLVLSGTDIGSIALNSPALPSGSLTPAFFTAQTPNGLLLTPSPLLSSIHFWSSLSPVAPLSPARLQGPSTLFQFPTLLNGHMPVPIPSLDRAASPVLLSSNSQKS
# How it was run: as §1
# [10] = molecular target: T7, FEV (Homo sapiens, UniProt Q99581 1-238); details: protein: recombinant; tags: N-terminal GST; dsDNA, one strand shown
# T7 sequence: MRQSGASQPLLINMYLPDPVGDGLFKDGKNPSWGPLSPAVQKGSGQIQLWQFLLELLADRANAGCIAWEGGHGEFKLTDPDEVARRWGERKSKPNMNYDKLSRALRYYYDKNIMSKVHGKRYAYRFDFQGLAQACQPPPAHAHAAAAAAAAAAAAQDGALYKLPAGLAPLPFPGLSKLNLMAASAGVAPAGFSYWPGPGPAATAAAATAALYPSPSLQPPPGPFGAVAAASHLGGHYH
# How it was run: as §1
# [11] = molecular target: ETV5 (Homo sapiens, UniProt P41161 1-510); details: protein: recombinant; tags: N-terminal GST; dsDNA, one strand shown
# Chain of ETV5 (P41161 whole entry): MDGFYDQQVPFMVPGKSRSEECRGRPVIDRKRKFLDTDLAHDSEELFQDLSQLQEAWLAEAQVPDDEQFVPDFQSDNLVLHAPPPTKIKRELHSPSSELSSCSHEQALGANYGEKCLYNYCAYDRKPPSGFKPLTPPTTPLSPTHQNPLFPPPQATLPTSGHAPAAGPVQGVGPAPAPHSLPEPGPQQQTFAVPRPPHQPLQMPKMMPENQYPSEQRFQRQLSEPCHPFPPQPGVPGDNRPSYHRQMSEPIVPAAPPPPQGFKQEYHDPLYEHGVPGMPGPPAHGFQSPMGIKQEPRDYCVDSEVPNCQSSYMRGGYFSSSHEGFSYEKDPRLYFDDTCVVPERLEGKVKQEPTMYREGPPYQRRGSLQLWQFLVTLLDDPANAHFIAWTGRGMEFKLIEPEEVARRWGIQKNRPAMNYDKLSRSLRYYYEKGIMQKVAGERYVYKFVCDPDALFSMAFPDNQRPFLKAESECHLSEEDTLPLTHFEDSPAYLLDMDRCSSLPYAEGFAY
# How it was run: as §1
# [12] = molecular target: HSF1 (Homo sapiens, UniProt Q00613 1-529); details: protein: recombinant; tags: N-terminal GST; chain copies: 3; dsDNA, one strand shown
# Chain of HSF1 (Q00613 whole entry): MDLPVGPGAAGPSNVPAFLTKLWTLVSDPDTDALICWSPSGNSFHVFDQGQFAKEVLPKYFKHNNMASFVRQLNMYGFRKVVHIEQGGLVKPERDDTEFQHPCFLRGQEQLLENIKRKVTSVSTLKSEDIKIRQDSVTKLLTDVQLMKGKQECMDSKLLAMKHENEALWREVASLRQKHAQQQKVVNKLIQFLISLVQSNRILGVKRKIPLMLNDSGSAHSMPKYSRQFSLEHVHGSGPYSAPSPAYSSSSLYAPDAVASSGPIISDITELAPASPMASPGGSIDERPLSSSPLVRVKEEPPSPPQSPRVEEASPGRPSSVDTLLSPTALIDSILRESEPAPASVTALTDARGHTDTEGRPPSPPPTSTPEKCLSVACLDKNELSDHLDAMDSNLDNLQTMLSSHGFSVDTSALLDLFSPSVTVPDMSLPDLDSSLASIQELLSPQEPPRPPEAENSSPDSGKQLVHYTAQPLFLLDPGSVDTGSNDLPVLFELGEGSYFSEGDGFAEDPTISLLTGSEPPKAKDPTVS
# How it was run: as §1
# [13] = molecular target: T8, SPIC (Homo sapiens, UniProt Q8N5J4 1-248); details: protein: recombinant; tags: N-terminal GST; dsDNA, one strand shown
# T8 sequence: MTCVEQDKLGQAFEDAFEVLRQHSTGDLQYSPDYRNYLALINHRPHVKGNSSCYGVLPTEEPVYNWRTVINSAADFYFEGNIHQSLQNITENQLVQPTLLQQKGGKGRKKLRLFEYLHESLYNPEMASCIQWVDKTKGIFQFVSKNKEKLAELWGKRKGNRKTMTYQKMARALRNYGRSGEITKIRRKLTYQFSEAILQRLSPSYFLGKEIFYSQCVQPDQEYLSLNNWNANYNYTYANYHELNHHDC
# How it was run: as §1
# [14] = molecular target: ELF4 (Homo sapiens, UniProt Q99607 1-663); details: protein: recombinant; tags: N-terminal GST; dsDNA, one strand shown
# Chain of ELF4 (Q99607 whole entry): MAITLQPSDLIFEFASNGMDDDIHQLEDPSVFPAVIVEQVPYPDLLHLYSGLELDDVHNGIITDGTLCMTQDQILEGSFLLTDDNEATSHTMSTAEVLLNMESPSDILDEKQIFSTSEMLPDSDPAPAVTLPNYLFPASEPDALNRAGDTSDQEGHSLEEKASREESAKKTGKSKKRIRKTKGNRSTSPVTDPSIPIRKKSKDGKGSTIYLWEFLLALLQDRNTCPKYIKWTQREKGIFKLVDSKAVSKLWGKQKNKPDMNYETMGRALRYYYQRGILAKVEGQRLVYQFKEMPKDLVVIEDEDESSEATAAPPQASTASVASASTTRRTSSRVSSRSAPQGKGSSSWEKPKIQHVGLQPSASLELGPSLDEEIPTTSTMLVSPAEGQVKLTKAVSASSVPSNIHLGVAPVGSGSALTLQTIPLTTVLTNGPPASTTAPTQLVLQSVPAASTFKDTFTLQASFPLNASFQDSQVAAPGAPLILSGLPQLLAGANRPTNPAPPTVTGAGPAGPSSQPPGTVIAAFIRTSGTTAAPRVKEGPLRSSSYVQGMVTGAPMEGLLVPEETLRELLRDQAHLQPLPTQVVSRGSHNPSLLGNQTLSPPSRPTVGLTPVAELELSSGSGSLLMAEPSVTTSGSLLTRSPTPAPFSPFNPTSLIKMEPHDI
# How it was run: as §1
# [15] = molecular target: T9, ELK4 (Homo sapiens, UniProt P28324-2 1-405); details: protein: recombinant; tags: N-terminal GST; dsDNA, one strand shown
# T9 sequence: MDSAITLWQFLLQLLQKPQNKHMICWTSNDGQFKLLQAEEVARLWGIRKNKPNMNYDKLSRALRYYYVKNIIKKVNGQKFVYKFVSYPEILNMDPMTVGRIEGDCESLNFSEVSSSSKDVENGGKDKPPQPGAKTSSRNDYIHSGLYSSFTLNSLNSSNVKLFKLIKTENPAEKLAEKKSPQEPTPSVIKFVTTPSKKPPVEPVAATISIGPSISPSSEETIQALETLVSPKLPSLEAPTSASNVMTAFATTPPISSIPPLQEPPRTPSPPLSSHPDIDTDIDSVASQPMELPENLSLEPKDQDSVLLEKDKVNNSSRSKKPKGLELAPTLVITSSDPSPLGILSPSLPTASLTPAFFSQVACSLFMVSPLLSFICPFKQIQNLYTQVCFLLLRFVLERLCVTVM
# How it was run: as §1
# [16] = molecular target: T10, ETV2 (Homo sapiens, UniProt O00321 1-342); details: protein: recombinant; tags: N-terminal GST; dsDNA, one strand shown
# T10 sequence: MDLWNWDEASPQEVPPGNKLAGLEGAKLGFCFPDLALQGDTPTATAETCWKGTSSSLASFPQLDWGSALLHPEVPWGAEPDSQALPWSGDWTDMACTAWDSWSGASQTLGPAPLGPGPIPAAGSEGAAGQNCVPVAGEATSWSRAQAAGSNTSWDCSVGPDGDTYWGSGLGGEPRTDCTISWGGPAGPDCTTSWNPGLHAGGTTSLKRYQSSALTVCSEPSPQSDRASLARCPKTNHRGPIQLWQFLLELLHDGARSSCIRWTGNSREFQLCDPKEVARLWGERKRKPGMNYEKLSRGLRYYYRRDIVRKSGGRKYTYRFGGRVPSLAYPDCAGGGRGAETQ
# How it was run: as §1
# [17] = molecular target: T11, ELF3 (Homo sapiens, UniProt P78545 1-371); details: protein: recombinant; tags: N-terminal GST; dsDNA, one strand shown
# T11 sequence: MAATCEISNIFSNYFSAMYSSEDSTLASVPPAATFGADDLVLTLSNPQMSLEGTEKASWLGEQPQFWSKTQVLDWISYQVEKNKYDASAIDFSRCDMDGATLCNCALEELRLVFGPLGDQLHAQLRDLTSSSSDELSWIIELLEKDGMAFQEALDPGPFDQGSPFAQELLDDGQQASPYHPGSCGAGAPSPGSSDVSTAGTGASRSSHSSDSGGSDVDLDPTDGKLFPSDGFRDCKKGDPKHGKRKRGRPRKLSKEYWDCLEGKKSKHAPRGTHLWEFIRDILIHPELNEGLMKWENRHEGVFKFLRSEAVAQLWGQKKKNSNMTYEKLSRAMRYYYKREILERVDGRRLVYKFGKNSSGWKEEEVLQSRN
# How it was run: as §1
# [18] = molecular target: CRX (Homo sapiens, UniProt O43186 1-299); details: protein: recombinant; tags: N-terminal GST; dsDNA, one strand shown
# Chain of CRX (O43186 whole entry): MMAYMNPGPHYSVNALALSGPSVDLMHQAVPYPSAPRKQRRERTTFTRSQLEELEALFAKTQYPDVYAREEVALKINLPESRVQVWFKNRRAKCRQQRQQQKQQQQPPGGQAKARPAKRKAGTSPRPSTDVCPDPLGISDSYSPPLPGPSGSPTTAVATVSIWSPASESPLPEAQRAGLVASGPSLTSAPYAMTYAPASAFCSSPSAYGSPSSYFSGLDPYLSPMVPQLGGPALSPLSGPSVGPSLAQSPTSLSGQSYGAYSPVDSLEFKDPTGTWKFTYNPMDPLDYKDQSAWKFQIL
# How it was run: as §1
# [19] = molecular target: ETV1 (Homo sapiens, UniProt P50549 1-477); details: protein: recombinant; tags: N-terminal GST; dsDNA, one strand shown
# Chain of ETV1 (P50549 whole entry): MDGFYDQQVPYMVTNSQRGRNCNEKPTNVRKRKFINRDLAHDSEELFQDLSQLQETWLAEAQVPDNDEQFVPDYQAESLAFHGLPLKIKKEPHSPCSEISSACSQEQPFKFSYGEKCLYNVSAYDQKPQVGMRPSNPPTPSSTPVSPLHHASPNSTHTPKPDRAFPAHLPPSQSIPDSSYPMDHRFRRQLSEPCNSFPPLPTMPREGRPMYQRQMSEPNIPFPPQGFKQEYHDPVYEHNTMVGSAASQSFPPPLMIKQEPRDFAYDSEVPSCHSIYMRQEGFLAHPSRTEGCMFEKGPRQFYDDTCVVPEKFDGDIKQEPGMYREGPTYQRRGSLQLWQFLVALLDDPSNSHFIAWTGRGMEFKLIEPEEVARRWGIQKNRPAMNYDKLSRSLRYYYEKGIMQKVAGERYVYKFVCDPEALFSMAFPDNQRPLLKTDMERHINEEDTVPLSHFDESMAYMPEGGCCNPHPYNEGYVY
# How it was run: as §1
sequence,measurement,setting,value
TTCCCC,binding signal,[1],"1.74 fold enrichment (6-mer frequency, TF over GST control)"
same,binding signal,[2],"1.58 fold enrichment (6-mer frequency, TF over GST control)"
same,binding signal,[3],"1.71 fold enrichment (6-mer frequency, TF over GST control)"
same,binding signal,[4],"1.67 fold enrichment (6-mer frequency, TF over GST control)"
same,binding signal,[5],"1.72 fold enrichment (6-mer frequency, TF over GST control)"
same,binding signal,[6],"1.68 fold enrichment (6-mer frequency, TF over GST control)"
same,binding signal,[7],"2.54 fold enrichment (6-mer frequency, TF over GST control)"
same,binding signal,[8],"1.66 fold enrichment (6-mer frequency, TF over GST control)"
same,binding signal,[9],"1.61 fold enrichment (6-mer frequency, TF over GST control)"
same,binding signal,[10],"1.64 fold enrichment (6-mer frequency, TF over GST control)"
same,binding signal,[11],"1.71 fold enrichment (6-mer frequency, TF over GST control)"
same,binding signal,[12],"1.42 fold enrichment (6-mer frequency, TF over GST control)"
same,binding signal,[13],"1.87 fold enrichment (6-mer frequency, TF over GST control)"
same,binding signal,[14],"1.78 fold enrichment (6-mer frequency, TF over GST control)"
same,binding signal,[15],"1.48 fold enrichment (6-mer frequency, TF over GST control)"
same,binding signal,[16],"1.8 fold enrichment (6-mer frequency, TF over GST control)"
same,binding signal,[17],"1.64 fold enrichment (6-mer frequency, TF over GST control)"
same,binding signal,[18],"1.44 fold enrichment (6-mer frequency, TF over GST control)"
same,binding signal,[19],"1.69 fold enrichment (6-mer frequency, TF over GST control)"
